This note sets out measurements from the supplement of paper PMC10105736.

Unmarked numbers belong to inactive results.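 How the source made its calls: active = MAPPIT score above the 99th percentile of random reference set scores in the same batch; inactive = at or below it.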

Holding throughout (experiment): MAPPIT interaction score (arbitrary units); higher = stronger binary interaction signal, active = hit call of the paper
One assay has as its target Pis. The conditions noted are these: MAPPIT configuration: N-N; pair source set: DPIM.
Another assay addresses Prp3. The following applies: MAPPIT configuration: N-N.
In another assay the target is Pgam5. The conditions noted are these: MAPPIT configuration: N-N; pair source set: DPIM.
The next assay has as its target PolZ2. The conditions noted are these: MAPPIT configuration: N-N; pair source set: Finley_Y2H.
In the next assay the target is Prosalpha2. The following applies: pair source set: Lit-BM-16.
For the next assay, the target named is Prosalpha4. The following applies: MAPPIT configuration: N-N; pair source set: Lit-BM-16.
The target of a further assay is Prosbeta7. The following applies: pair source set: Lit-BM-16.
For a further assay, the target named is Pex3. The following applies: MAPPIT configuration: N-C.
The next assay deals with SsRbeta. The following applies: MAPPIT configuration: N-C; pair source set: screen_3.
In a further assay the target is Rpt2. The conditions noted are these: MAPPIT configuration: N-N.
The target of another assay is Rpt4. The following applies: MAPPIT configuration: N-N; pair source set: Lit-BM-16.
The next assay deals with Pgd. The conditions noted are these: pair source set: RRS.
For another assay, the target named is Pfdn5. The following applies: pair source set: Lit-BM-16.
The target of a further assay is Prosbeta2. The following applies: MAPPIT configuration: N-N; pair source set: Lit-BM-16.
A further assay deals with Pfdn1. The following applies: MAPPIT configuration: N-N; pair source set: Curagen_high_conf.
A further assay concerns the target Prosbeta3. The conditions noted are these: MAPPIT configuration: N-C; pair source set: Lit-BM-16.
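Further: HEK293T cells with Epo stimulation, STAT-responsive firefly luciferase reporter, fold induction versus unstimulated cells divided by the larger fold induction of two negative controls lacking either bait or prey.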

B1: CG7601 (protein)
chain: MKVQDMDKCAPSSDWNVLYWVLGTVLMPVALPLAIINIWQRFQAQKFRNQLPGKVVLITGASSGLGESLAHVFYRAGCRVILAARRTQELERVKKDLLALDVDPAYPPTVLPLDLAELNSIPEFVTRVLAVYNQVDILINNGGISVRADVASTAVDVDLKVMVVNYFGSVALTKALLPSMVKRGSGHICFISSVQGKFAIPQRAAYSASKHAMQAFADSLRAEVANKNINVSCVSPGYIRTQLSLNALTGSGSSYGKVDETTAKGMSPDKLAERILQCILRKEPDIIVSDVQAKIAYYLRHLCPSLYFWIMAKRAVKLENAEKKST
Consider B1, for which the MAPPIT interaction score with Pis was 0.037.

B2: Mettl14 (protein)
chain: MSDVLKSSQERSRKRRLLLAQTLGLSSVDDLKKALGNAEDINSSRQLNSGGQREEEDGGASSSKKTPNEIIYRDSSTFLKGTQSSNPHNDYCQHFVDTGQRPQNFIRDVGLADRFEEYPKLRELIKLKDKLIQDTASAPMYLKADLKSLDVKTLGAKFDVILIEPPLEEYARAAPSVATVGGAPRVFWNWDDILNLDVGEIAAHRSFVFLWCGSSEGLDMGRNCLKKWGFRRCEDICWIRTNINKPGHSKQLEPKAVFQRTKEHCLMGIKGTVRRSTDGDFIHANVDIDLIISEEEEFGSFEKPIEIFHIIEHFCLGRRRLHLFGRDSSIRPGWLTVGPELTNSNFNSELYQTYFAEAPATGCTSRIELLRPKSPPPNSKVLRGRGRGFPRGRGRPR
B2: the MAPPIT interaction score with Prp3 (pair source set: Curagen_high_conf) is 1.8.

B3: Vps25 (protein)
chain: MAEFQWPWEYTFPPFFTLQPHEETRQQQLKVWTDLFLKYLRHTNRFTLSIGDQNSPLFHNEALKRRLSPELVLAILGELERSGHANPLDKRRQEWQVYWFTLEEYGNMVYDWVQETGQTNTICTLYEIASGENTSHLDFYGVDEAVLLSALRLLEEKGRCELIEMDGSHGVKFF
With B3, the MAPPIT interaction score in the assay with Pgam5 is 2.9 (active).

B4: rtp (protein)
chain: MAMDDYDDDMSSVGVTTARIENQHQQHPHQQGQHGHHQQGQGQSQYSAGAVKVGGWRYEDASRYIGEWNQRGQKHGIGHLQFADGTRYDGQFQEGLSQGVGCLWFADGAKYEGEFHQGWFHGNGIFWRADGMKYEGEFRGGKIWGLGLLTFQDFTHGFPRNEGFFQDCRFMRRRRCPEVVQRAQKCALMARSQCEHPY
B4: the MAPPIT interaction score with PolZ2 is 0.217.

B5: Prosbeta3 (protein)
chain: MSILAYNGGCVVAMRGKDCVAIATDHRFGIQAQTISTDFKKVFHIGPRMFLGLTGLQTDILTVRDRLMFRKNLYETRENREMCPKPFSAMMSSFLYEHRFGPYFIEPVVAGLDPKTMEPFICNMDLIGCPNAPDDFVVAGTCAEQLYGMCETLWKPDLEPDQLFEVIAQSIVNAFDRDAMSGWGATVYIIEKDKITERTLKTRMD
For B5, the MAPPIT interaction score with Prosalpha2 (MAPPIT configuration: N-N) is 1.33; with Prosalpha4, -0.232; in the assay with Prosbeta7 (MAPPIT configuration: N-C), 0.398; with Prosbeta7 (MAPPIT configuration: N-N), 0.197.

B6: hig (protein)
chain: MWSRQRMRHKPLWALISLTVLLLVLDKSNANTEPVETSTTSEPDASPGCRAPDVRFTIVKPEATTEQPLAKFETTQIYLPEDFTTADVEFVDSVPRHPNENHAAVINPYSLDLGDDHLHVGDAAASLVGDDDLGDEDEDHHGDPEDKRLNANRKQGKRRRAGSGRRRRIENENGQTGRGRGSRYKRHAILHDTEASPETDRWAGSKLAAEGDVYYVHIADILKSREPNRELKSKLHKLKMKARLNKCLAEGGKEKCTRLLKKKPKKKVVEKEQTLKKEKKFPKEEQSKEKVPENGQTPKEDELELDHPETAAAHHRRRGDSHAAELDQRDRSPRWRRRRSTEFKGDLGQLPPESGIGPEPEPLADQDLKDLQQYGNQSSSARVALLWQRVKRKSGKTTGALSRPKGGGDSSSKTTSRKDKGIYDEEAGYTPIHPDDPEFDEEEEEDEEVDILQQFTEVSEIRFPGEIGPMGDRRLCKIRCVKGKWVGPLCATNEEDDNGNVKFQPLYKSCHVNRIPSHLLLSYRNISVTPIPPNRGWRKTRLSKSTLLSNTEINVGWDLPHGHSLQARCQELGIYKLLGESRVLCSNGLWAPRMPSCVPTTVLTNYSEDSAPSIRIKIFNGSHSFEPSGVMAVPPHSTVLMDCMYPRVRGTPEWSWTSWYMQYSTGWSPAQEEKAVRYRLSIKNIENNDSGTFTCTSPRGLTNSIAVVVATSTCPQLTEPLAPLKLRLEGNKLGQRAHYECPEGFRLDGAWNATCLASGNWSSPTPTCHAIQCPRLELDDPHLSLIELNTSAWGRAVFKCQWGFKLTGPAQLDCEPSGVWSGPVPRCKVIQCVMPVAPLNGRIGGTSLSQRRLTVGALVTFSCNDGHSLVGESSIICTENGQWSHSPPFCKSQCPYPGDPPNGLIAPLKFNYDAGDYLSVQCRPGFVQSYEGPPERPKCQPDGRWSGPMPKCKSYEEV
For B6, the MAPPIT interaction score in the assay with Pex3 (pair source set: screen_3) was 1.39; with SsRbeta, -0.0878.

B7: Rpt6 (protein)
chain: MTVTNRMEIESAYHKGEGFRSYYIQKIEELQLVVAEKHQNLRRLQAQRNELNAKVRMLREELQLLQEQGSYVGEVVKPMDKKKVLVKVHPEGKFVVDLDKNIDINDVTPNCRVALRNESYTLHKILPNKVDPLVSLMMVEKVPDSTYEMVGGLDKQIKEIKEVIELPVKHPELFDALGIAQPKGVLLYGPPGTGKTLLARAVAHHTECTFIRVSGSELVQKFIGEGSRMVRELFVMAREHAPSIIFMDEIDSIGSSRIESGSGGDSEVQRTMLELLNQLDGFEATKNIKVIMATNRIDILDPALLRPGRIDRKIEFPPPNEEARLDILKIHSRKMNLTRGINLRKIAELMPGASGAEVKGVCTEAGMYALRERRVHVTQEDFEMAVAKVMQKDSEKNMSIKKLWK
For B7, the MAPPIT interaction score with Prosalpha2 (MAPPIT configuration: N-C) is 1.08; with Prosalpha2 (MAPPIT configuration: N-N), 1.52; in the assay with Rpt2 (pair source set: Finley_Y2H), 2.59; with Rpt2 (pair source set: Lit-BM-16) it was 2.59; in the assay with Rpt4, -0.794.

B8: CG4709 (protein)
chain: MEEYEAQLLVVEQALENAADDAQRQDLLALKNNLQELLALTRESGDEAPIDELPQQGDNLDDELQRLKSELNDLEAAGSSQTALDEERQLADLRTKYTAMVGEKCSAPHEHSWGTCYHNALICGVDDEVVMNSEGVLDARLRVLFTNPTHREMLPCSYYLEGECRFDEAKCRFSHGALVTGSSIRKYNPPDFHKLSRSRPVFALLPDRLWHRGRVLCVNFVEQICRVRLDGQDHKERERDFKFEELYPLTTDQDEDDELSSEESNSSMNDNSSDEAESDMDDLEEARRARMVELSLFTFKPTERLGAWEEFTRGIGSKLMEKMGYIHGTGLGSDGRGIVTPVSAQILPQGRSLDACMELREAANGDKDYFSVERKLKRAQRRQRKADEKAYVRESQRVDVFTFLNDSVLGPGESTQQGEQVTKKAKTNELQQHSTKTLNVETVRIADEIRRKQRDMAKVKQSLDRNSGDAQLQKRLQVQMQSHKQELATLQAQERSLSKEQQTRKSKNKMFEF
As to B8, the MAPPIT interaction score with Prp3 (pair source set: Lit-BM-16) was 2.3.

B9: up (protein)
chain: MSDDEEYTSSEEEEVVEETREETKPPQTPAEGEGDPEFIKRQDQKRSDLDDQLKEYITEWRKQRSKEEDELKKLKEKQAKRKVTRAEEEQKMAQRKKEEEERRVREAEEKKQREIEEKRMRLEEAEKKRQAMLQAMKDKDKKGPNFTIAKKDAGVLGLSSAAMERNKTKEQLEEEKKISLSFRIKPLAIEGFGEAKLREKAQELWELIVKLETEKYDLEERQKRQDYDLKELKERQKQQLRHKALKKGLDPEALTGKYPPKIQVASKYERRVDTRSYDDKKKLFEGGWDEISKDSNEKIWNEKKEQYTGRQKSKLPKWFGERPGKKAGEPETPEGEEDAKADEDIVEDDEEVEEEVVEEEDEEAEEDEEEEEEEEEEEEEEEEEEEEEEEEEEEEEE
For B9, the results for the MAPPIT interaction score in the assay with Pgd (MAPPIT configuration: N-C) and with Pgd (MAPPIT configuration: N-N) were 1.18 and 0.149, respectively.

B10: Pfdn2 (protein)
chain: MSTESAKPALSQEAIVAQFQQLRNEQRNLVNSLNTLEMDLREHKTVIETLEAADPERKCFRQIGGVLCERTVKEVLPQLVENKDFIAKTIQMVTNDLSKKGSELNKFKEEHNIKIRGEHLVAEGAKGDDAEDKAENRNVLVFN
B10: the results for the MAPPIT interaction score with Pfdn5 (MAPPIT configuration: N-C) and with Pfdn5 (MAPPIT configuration: N-N) were 2.36 and 5.93 (active), respectively.

B11: Prosbeta4 (protein)
chain: MLNNYNSLAQPMWQNGPAPGEFYNFTGGQTPVQQLPRELTTMGPYGTKHSTASSTTGTSVLGIRYDSGVMLAADTLVSYGSMARYQNIERVFKVNKNILLGGSGDFADIQSIKRNIDQKMIEDQCCDDNIEMKPKSLASWMTRVLYNRRSRMNPLYIDVVVGGVDNEGTPYLANVDLRGRSYEDYVVATGFARHLAVPLVREKKPKDRDFTAVEASELIRTCMEVLYYRDTRNISQYTVGVCSVNGCGVEGPFQVNENWTFAETIKGY
Regarding B11, the MAPPIT interaction score with Prosbeta2 was 2.07.

B12: Cpsf6 (protein)
chain: MADVVLDLYAEDLDKDFAGQAQDEFGGDGVDLYDDIGGPTESAASGGGGGGTPSADGAAGPGSGEPGERNSGGPNGVYHQSSGSLTPTMNRRYQLYVGNLTWWTTDQDIANSLRDIGVSDLQEVKFFENRANGQSKGFSVISLGSESSLRAVLDQLPKKEMHGQAPVVTYPSKQALTQFESLQKTRPVPPPQQNGPPRGPAPPSMGGGPMPTGHPGGPQGGGPPGHPPRGMNSIMQPGQYRPQHMSQVPQVGGPNSGPPRMQPPMHPQGGLMGNQQPPPRYPSAQGQWPGQRPGGPRPGPPNGPPQRPMFQGGPMGMPVRGPAGPDWRRPPMHGGFPPQGPPRGLPPAPGPGGPHGAPAPHVNPAFFNQPGGPAQHPGMGGPPHGAPGPQPGMNMPPQQGMNMTPQHGPPPQFAQHGPRGPWPPPQGKPPGPFPDPQQMGPQLTEVEFEEVMSRNRTVSSSAIARAVSDAAAGEYSSAIETLVTAISLIKQSKVAHDERCKILISSLQDTLHGIEAKSYNRRERSRSRERSHRSRQRRERSTSRYRERSRERERDRDRERERDGGSYRERSRSRERERQAPDHYRDDSRSVRPRKSPEPVVAEAAEAPSSKRYYEDRERYRSSDRERRDRDRDRDRERERDRDRREEHRSRH
Regarding B12, in the assay with Pfdn1, the MAPPIT interaction score is 0.767.

B13: heix (protein)
chain: MATSSQLLPNGNLSRNGKTKTEDGEEVEAVVGARAAGADAGVALTGRLTGHPSTSGTFMKLKTYLLALRPWSLSASLVPTLLGSALAYRSQWAEEFSLATFFLTAFTVVTVHCAGNVVNTYFDFIKGIDKQKADDRTLVDHILTKDEVVSLGAILYMAGCGGFVLLAVLSPAKMEHLALIYFGGLSSSFLYTGGIGFKYIALGDLVILILFGPISVLFAFMSQTGHLDWTTMGYAIPLALNTEAILHSNNTRDADNDRRAGIVTLAILIGRTASHVLYAMLLFAPYSLFFIFGLKYSLWFLLPLVTLPQAFQIEKRFRNEQTMHLVPRQTAKLNFFFGILYVVACCCAHQLPTFGLRRN
For the molecule B13, the MAPPIT interaction score with Pex3 (pair source set: screen_4) was -0.663.

B14: Prosalpha4 (protein)
chain: MSSRYDRAVTIFSPDGHLLQVEYAQEAVRKGSTAVGVRGANCVVLGVEKKSVAQLQEDRKVRKICMLDNHVVMAFAGLTADARIMINRAQVECQSHRLNVEDPVTLEYITRFIAQLKQKYTQSNGRRPFGISCLIGGFDADGSAHLFQTEPSGIFYEYKANATGRSAKVVREFFEKSYREEEVANEHGAVKLAIRALLEVAQSGQNNLEVAIMENGKPLKMLDTDVITDYVKIIEKEKEEELEKKKQKK
As to B14, the MAPPIT interaction score in the assay with Prosbeta3 is 1.51.
